PubChem BioAssay (NCATS)
Activity calls are given as the source filed them. Entries that show only a call come without a potency. Calls come from the whole dose curve; as a rule, active = well fitted inhibition curve with a large enough effect; inconclusive = small, poorly fitted or top-dose-only effect; inactive = flat fitted curve, though single readings scatter.

tested on: Nanoluciferase (engineered Oplophorus gracilirostris luciferase); assay: Primary Nanoluciferase (NLuc) qHTS assay for identification of artifact compounds. (AID 1845222); details: NLuc-conditioned medium, Nano-Glo luminescence, 5 min; series mostly up to 54.1 µM
Source text: PI: Alexander Tropsha Ph.D.
UNC Eshelman School of Pharmacy
University of North Carolina, Chapel Hill, North Carolina
Hits from high-throughput screening (HTS) of chemical libraries are often false positives due to their interference with the assay detection technology. In response to this problem, we generated the largest publicly available library of chemical liabilities and developed a free webtool to predict HTS artifacts, both of which are described herein. More specifically, we generated, curated, and integrated HTS datasets for thiol reactivity, redox activity, and luciferase (firefly and nano) activity. Using these curated datasets, we developed and validated several Quantitative Structure-Interference Relationship (QSIR) models to predict nuisance behavior. […] These models were employed for virtual profiling of the National Center for Advancing Translational Science's (NCATS) in-house library, and 256 compounds for each assay were selected for the experimental validation of nuisance behavior. The BA for these external predictions ranged from 58 to 78% for compounds within the applicability domains of the models. […] The models developed in this study, along with aggregation models previously developed by our group (SCAM Detective) were implemented in "Liability Predictor," an online tool which may be used as part of chemical library design or for triaging HTS hits. Both the models and the curated datasets are publicly available at https://liability.mml.unc.edu/.
SEQUENCE No. (e.g., 1, 2, 3, etc.); […] (e.g., Cells, Incubation, Reagent, etc.); VALUE; DESCRIPTION.
1; Reagent; 2 uL; Nanoluciferase media.
2; Compounds and control; 16 nL; Kalypsis pin tool (Wako USA) equipped with a 1536-well pin head.
4; Reagent; 2 uL; Luciferase enzyme.
6; Detection; Luminescence, ViewLux microplate reader.
NOTES (numbers refer to Sequence numbers above)
1. Medium was collected from the culture flasks of NLuc-expressing S16 cells (80% confluent) prior to cell plating, filtered through a 0.22um filter, and frozen at -20C prior to use. Media was diluted (1:55) and 2 uL was dispensed into all wells of a 1536-well assay plate (solid-bottom white plate; Greiner Bio One, Monroe, NC).
2. A Wako Pin-tool (Wako Automation, Richmond, VA) was used to transfer 16 nL of compounds (consisting of 7-plates in qHTS format, final concentration range 18.3 nM to 114 uM) or control Cilnidipine (final concentration range 623 nM to 80 uM).
3. 15 min. incubation at room temperature protected from light.
4. 2 uL of NLuc substrate (1:100 in Nano-Glo luciferase buffer; Nano-Glo luminescence assay, Promega, Madison, WI) was dispensed for a final assay volume of 4 uL.
5. Plates were centrifuged (121xg, 15 seconds) and incubated for 5 minutes.
6. Samples were read for luminescence on a ViewLux CCD imager (PerkinElmer). Data were normalized to no-enzyme (0% activity) and no-inhibitor (DMSO; 100%) controls and the resulting percent inhibition data were fitted to a 4-parameter Hill equation using NCATS in-house software.

Q: How did the Potency turn out when `C[C@H]1CN(C[C@H](Cc2ccccc2)C(=O)NCC(=O)O)CC[C@@]1(C)c1cccc(O)c1` was run?
A: inactive

Q: `COc1cc(C[C@H]2COC(=O)[C@@H]2Cc2ccc(O)c(OC)c2)ccc1O` was tested. Which Potency did it give?
A: inactive

Q: `C[C@@H]1O[C@@H](OC[C@H]2O[C@@H](OCCc3ccccc3)[C@H](O)[C@@H](O)[C@@H]2O)[C@H](O)[C@H](O)[C@H]1O` was tested. Which Potency did it give?
A: inactive

Q: How did the Potency turn out when `C=C1CCC2C(C)(C(=O)O)CC(O)CC2(C)C1CC/C(C)=C/C(=O)O` (stereo not given) was run?
A: inactive

Q: How did the Potency turn out when `Cc1nnc(C(C)C)n1C1CC2CCC(C1)N2CC[C@H](NC(=O)C1CCC(F)(F)CC1)c1ccccc1` (stereo not given in full) was run?
A: inactive

Q: With `CC(=O)O[C@@]1(C)C[C@@H](O)[C@]2(O)C=CO[C@@H](O[C@@H]3O[C@H](CO)[C@@H](O)[C@H](O)[C@H]3O)[C@@H]21` as the compound, how does the Potency read?
A: inactive

Q: How did the Potency turn out when `O=C(/C=C/c1ccc(O)c(O)c1)OCc1ccccc1O[C@@H]1O[C@H](CO)[C@@H](O)[C@H](O)[C@H]1O` was run?
A: inactive

Q: Which Potency does the source give for `C[C@]1(OC(=O)/C=C/c2ccccc2)C[C@H](O)[C@]2(O)C=CO[C@@H](O[C@@H]3O[C@H](CO)[C@@H](O)[C@H](O)[C@H]3O)C12` (stereo not given in full) here?
A: inactive

Q: With `CC(=O)c1c(O)cc2cccc3c2c1CC(C)(O)O3` (stereo not given) as the compound, how does the Potency read?
A: inactive

Q: For `CCOC(=O)Nc1nc2ccccc2[nH]1`, which Potency is on record?
A: inactive

Q: Which Potency does the source give for `NS(=O)(=O)NCCNc1nonc1C(=Nc1ccc(F)c(Br)c1)NO` here?
A: inactive

Q: With `C=C[C@H]1[C@H](O[C@@H]2O[C@H](CO)[C@@H](O)[C@H](O)[C@H]2O)OC=C2C(=O)OCC[C@]21O` as the compound, how does the Potency read?
A: inactive

Q: For `O=C(O[C@H]1[C@@H]2C=CO[C@@H](O[C@@H]3O[C@H](CO)[C@@H](O)[C@H](O)[C@H]3O)[C@@H]2[C@@]2(CO)O[C@@H]12)c1ccc(O)cc1`, which Potency is on record?
A: inactive

Q: With `CCn1cc(C2=NOC(C(=O)Nc3c(C)n(C)n(-c4ccccc4)c3=O)C2)c(C)n1` (stereo not given) as the compound, how does the Potency read?
A: inactive

Q: `COC1=Cc2c(nc3n(c2=O)C(C)C(=O)NC3(O)C(C)C)OC=C1` (stereo not given) was tested. Which Potency did it give?
A: inactive

Q: With `C=C(C)[C@H]1C[C@@H](O)C(=C)CC[C@@H](O)C(=C)[C@@H](O)C1` as the compound, how does the Potency read?
A: inactive

Q: `COc1ccc([C@@H]2N[C@H](C(=O)O)Cc3c2[nH]c2ccccc32)cc1CN1CCN(c2ccccc2F)CC1` was tested. Which Potency did it give?
A: inactive

Q: Which Potency does the source give for `COc1cc(C(=O)OC[C@H]2O[C@H](O[C@@]3(CO)O[C@@H](CO)[C@H](O)[C@H]3O)[C@H](O)[C@@H](O)[C@@H]2O)ccc1O` here?
A: inactive

Q: How did the Potency turn out when `CCNC(=O)[C@H]1O[C@H](n2cnc3c(NCC(c4ccccc4)c4ccccc4)nc(C(=O)NCCNC(=O)NC4CCN(c5ccccn5)CC4)nc32)[C@H](O)[C@@H]1O` was run?
A: inactive

Q: For `Nc1c(Br)cc(Br)cc1CNC1CCC(O)CC1` (stereo not given), which Potency is on record?
A: inactive

Q: `CC(C)(C)c1cc(CN2CCN(CC(O)c3ccc(Cl)cc3)CC2)cc(C(C)(C)C)c1O` (stereo not given) was tested. Which Potency did it give?
A: inactive

Q: How did the Potency turn out when `OC[C@H]1O[C@@H](n2cnc3c2NC=NC[C@H]3O)C[C@@H]1O` was run?
A: inactive

Q: Which Potency does the source give for `CN1C(=O)N[C@@H](Cc2c[nH]c3c(Cl)cccc23)C1=O` here?
A: inactive

Q: How did the Potency turn out when `C=C(C(=O)OC)C1CCC2(C)C(O[C@@H]3O[C@H](CO)[C@@H](O)[C@H](O)[C@H]3O)CC(=O)C(C)C2C1O` (stereo not given in full) was run?
A: inactive

Q: `COc1cc(CCc2ccccc2)c(C(=O)O)c2c1CC(C(C)(C)O)O2` (stereo not given) was tested. Which Potency did it give?
A: inactive

Q: With `C=CC1(C)CC(O)C2(CCC3C(C)(C(=O)O)CCCC3(C)C2=O)C1` (stereo not given) as the compound, how does the Potency read?
A: inactive

Q: Which Potency does the source give for `CC1=C2C(=O)C=C(CO)[C@@H]2[C@H]2OC(=O)[C@H](C)[C@@H]2[C@@H](O)C1` here?
A: inactive

Q: Which Potency does the source give for `C[C@@]12C[C@]3(O)O[C@H](O1)[C@]1(COC(=O)c4ccccc4)[C@H]3C[C@@]12O[C@@H]1O[C@H](COC(=O)c2ccccc2)[C@@H](O)[C@H](O)[C@H]1O` here?
A: inactive

Q: Which Potency does the source give for `CC(=O)N(O)CCCCCN1C(=O)CCC1=O` here?
A: inactive

Q: For `C[C@@H]1C/C=C/C=C\C=C\C=C\[C@H](O[C@@H]2O[C@H](C)[C@@H](O)[C@H](N)[C@@H]2O)C[C@@H]2O[C@](O)(C[C@@H](O)C[C@H]3O[C@@H]3/C=C/C(=O)O1)C[C@H](O)[C@H]2C(=O)O`, which Potency is on record?
A: inactive

Q: `CC(=O)OC[C@@]12[C@@H](OC(C)=O)C[C@@H](C)[C@](C)([C@@H]3C[C@H]4C=CO[C@H]4O3)[C@H]1CCC[C@]21CO1` was tested. Which Potency did it give?
A: inactive

Q: For `C=C1C[C@@]23CC[C@@H]4[C@](C)(C(=O)O)CCC[C@@]4(C)C2=CC[C@H]1C3`, which Potency is on record?
A: inactive

Q: Which Potency does the source give for `COC(=O)c1cc(CN2CCN(C(=N)N)CC2)cc(C(=O)N2CCN(C(=O)c3ccc(C(=N)N)cc3)CC2)c1` here?
A: inactive

Q: Which activity, negative = inhibition does the source give for `CC(=O)O[C@@H]1C[C@]2(C)[C@@]3(CCC4[C@@]5(C)CC[C@H](O[C@@H]6O[C@H](C(=O)O)[C@@H](O)[C@H](O[C@@H]7O[C@H](CO)[C@H](O)[C@H](O)[C@H]7O[C@@H]7O[C@@H](C)[C@H](O)[C@@H](O)[C@H]7O[C@@H]7OC[C@](O)(CO)[C@H]7O)[C@H]6O[C@@H]6O[C@H](CO)[C@H](O)[C@H](O)[C@H]6O)C(C)(C)C5CC[C@]42C)O[C@@H](O)[C@]12C3CC(C)(C)[C@@H](OC(=O)/C=C/c1ccc(O)c(O)c1)[C@@H]2OC(=O)/C=C/c1ccccc1` (stereo not given in full) here?
A: 1.63% [at 11.6 µM] (inactive)

Q: For `C[C@@H]1CC[C@]2(C)C3(C)CC[C@@]2(OC3=O)[C@@]12C[C@H](c1ccoc1)OC2=O`, which Potency is on record?
A: inactive

Q: How did the Potency turn out when `CC1(O)CCC2C(C(=O)O)=COC(OC3OC(CO)C(O)C(O)C3OC(=O)/C=C/c3ccc(O)cc3)C21` (stereo not given) was run?
A: inactive

Q: `COc1ccccc1CC(C(=O)O)N(C)C(=O)c1ccccc1` (stereo not given) was tested. Which Potency did it give?
A: inactive

Q: Which Potency does the source give for `C=C1CC[C@H]2[C@@](C)(CCC(O)[C@@]2(C)CO)[C@@H]1C/C=C(/C(=O)O)C(O)CO` (stereo not given in full) here?
A: inactive

Q: How did the Potency turn out when `CC[C@H]1OC(=O)[C@H](C)[C@@H](OC2C[C@@](C)(OC)[C@@H](O)[C@H](C)O2)[C@H](C)[C@@H](OC2O[C@H](C)C[C@H](NC)[C@H]2O)[C@](C)(O)C[C@@H](C)CN(C)[C@H](C)[C@@H](O)[C@]1(C)O` (stereo not given in full) was run?
A: inactive

Q: `C=CC(C)(O)CO[C@@H]1O[C@H](CO)[C@@H](O)[C@H](O)[C@H]1O` (stereo not given in full) was tested. Which Potency did it give?
A: inactive
